Assay outcomes deposited in PubChem by several laboratories.
Hits are enriched below; roughly 3% of the tested compounds scored in any of these assays.
TROY NFkB inh: inhibitors of TROY-dependent NF-kB signaling; Q293 LMP1-TROYcd NF-kB luciferase reporter, 4 h; inhibition, % at 10 µM; 360,000 compounds, 0.98% hits; AID 1347056;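 active = compounds whose plate-normalised and pattern-corrected inhibition of the luciferase reporter signal at the single screening dose is 50% or more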
LGR2 inh: inhibitors of bursicon-induced Drosophila LGR2 receptor cAMP signaling; HEK293 LGR2, CRE-luciferase, bursicon-stimulated, 4 h; inhibition, % at 9.99 µM; 380,000 compounds, 0.35% hits;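 active = drop in luminescence signal, shown as inhibition above about 50% in the replicate tests, limit read from the data, passing the limit was not always enough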;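 note: agonist challenge used bursicon conditioned medium at about half maximal strength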
MITF act: MITF TRPM1 promoter activation in melanoma cells; AID 588334; 300,000 compounds, 0.75% hits; activation, % at 12.5 µM; SK-MEL-5 TRPM1-promoter luciferase, 24 h; % of positive control, neutral wells = 0;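 active = mean activation of at least 80% with every replicate also reaching 80%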
TRPM1 prom inh: inhibitors of MITF-driven TRPM1 promoter in melanoma cells. inhibition, % at 12.5 µM. SK-MEL-5 TRPM1 promoter luciferase, 24 h. 330,000 compounds, 0.83% hits;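 active = mean inhibition across replicates of 60% or more, whatever share of single replicates reaches that level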
LMP1 NFkB inh: reduces LMP1-driven NF-kappaB luciferase signal. LMP1-induced NF-kappaB luciferase reporter cells, luminescence. inhibition, % at 12.5 µM. 350,000 compounds, 0.69% hits; in the data active = inhibition above about 41%
TWEAK-Fn14 inh: TWEAK-Fn14 signaling inhibition. TWEAK-stimulated Fn14 reporter cells, luciferase luminescence, 8 h. inhibition, % at 10 µM. 360,000 compounds, 2% hits. AID 1159606; in the data active = inhibition above about 50%
Large screens that a line does not name were inactive; ! = not confirmed by another sample.

C/C=C/c1ccc([C@@H]2[C@H]3CN(C(=O)Nc4ccccc4F)CC(=O)N3[C@H]2CO)cc1	none (no result: TROY NFkB inh, MITF act, TRPM1 prom inh, LMP1 NFkB inh, TWEAK-Fn14 inh)
CCOC(=O)NCc1ccccc1	LMP1 NFkB inh 84 (no result: LGR2 inh)
CC(C)NC(=O)N(C)C[C@H]1Oc2ccc(NC(=O)Nc3ccccc3)cc2CC(=O)N([C@H](C)CO)C[C@@H]1C	none (no result: TROY NFkB inh, MITF act, TRPM1 prom inh, LMP1 NFkB inh, TWEAK-Fn14 inh)
CCCCCc1cc(=O)oc2c(C(CCN(CC)CC)c3cc(OC)c(OC)c(OC)c3)c(OC)cc(OC)c12 (centres undefined)	TRPM1 prom inh 93 (no result: LGR2 inh)
CC(=O)NC(c1ccc(C(C)C)cc1)c1ccc2cccnc2c1O (centres undefined)	TRPM1 prom inh inconclusive, LMP1 NFkB inh 57 (no result: MITF act)
O=C1OC(c2ccccc2)=CC1=Cc1ccccc1O	none (no result: MITF act, TRPM1 prom inh)
CC(C)C[C@@H](CSc1ccccc1)N1CCN(CC(C)C)CCC1=O	MITF act 103
O=C(O)C[C@@H]1C[C@@H]2c3cc(NC(=O)Nc4ccc(F)cc4)ccc3O[C@@H]2[C@H](CO)O1	none (no result: TROY NFkB inh, MITF act, TRPM1 prom inh, LMP1 NFkB inh, TWEAK-Fn14 inh)
COc1ccccc1NS(=O)(=O)c1ccc2oc(SCc3ccc(F)cc3)nc2c1	none
CN(C)S(=O)(=O)c1cccn1-c1ncc(C(F)(F)F)cc1Cl	LMP1 NFkB inh 56.4 (no result: LGR2 inh)
CCCC(=O)N1CC2(CN(C(=O)NC(C)C)C2)c2c(n(C)c3cc(OC)ccc23)[C@H]1CO	none (no result: TROY NFkB inh, MITF act, TRPM1 prom inh, LMP1 NFkB inh, TWEAK-Fn14 inh)
Cn1nccc1C(=O)Nc1ccc2c(c1)OCCO2	TROY NFkB inh 56, TWEAK-Fn14 inh 74
CCCOc1ccc(-c2nc(SCc3ccccc3)[nH]c(=O)c2C#N)cc1OC	TROY NFkB inh 51
CCN(CC)CCC(c1ccc(N(C)C)cc1)c1c(OC)cc(OC)c2c(-c3ccccc3)cc(=O)oc12 (centres undefined)	none (no result: LGR2 inh)
C[C@@H]1CCCCO[C@H](CN(C)S(=O)(=O)c2cccs2)[C@H](C)CN([C@@H](C)CO)C(=O)c2cc(NC(=O)C3CCCCC3)ccc2O1	none (no result: TROY NFkB inh, MITF act, TRPM1 prom inh, LMP1 NFkB inh, TWEAK-Fn14 inh)
O=C(NCc1ccco1)c1ccccc1NS(=O)(=O)c1ccc(Cl)s1	none (no result: LGR2 inh)
COc1ccc(C(=O)C(CN2CCOCC2)c2ccccc2)cc1 (centres undefined)	LGR2 inh 54, TRPM1 prom inh 83, LMP1 NFkB inh inconclusive
CN(c1cccc(NC(=O)Nc2cccc(Cl)c2)c1)S(C)(=O)=O	TWEAK-Fn14 inh 81.9 (no result: LGR2 inh, MITF act)
c1ccc(CNc2nc(-c3ccccn3)nc3ccccc23)cc1	none
CCCC(=O)Nc1ccc2c(c1)C(=O)N(C)[C@@H]1CC[C@@H](CC(=O)NCc3ccccc3F)O[C@H]1CO2	none (no result: TROY NFkB inh, MITF act, TRPM1 prom inh, LMP1 NFkB inh, TWEAK-Fn14 inh)
O=C(Nc1ccccc1)Nc1ncc([N+](=O)[O-])s1	LGR2 inh 65, TWEAK-Fn14 inh 81
C/C(Cl)=C\C[N+](C)(C)CC(=O)OCCc1ccccc1	none (no result: MITF act, TRPM1 prom inh, LMP1 NFkB inh)
COc1cccc(C(=O)N2C[C@H]3[C@@H](c4ccccc42)[C@H](CO)N3C(=O)c2ccccc2)c1	none (no result: TROY NFkB inh, MITF act, TRPM1 prom inh, LMP1 NFkB inh, TWEAK-Fn14 inh)
O=C(O)c1ccccc1C(=O)Nc1ccc(-n2ccc(C(F)(F)F)n2)cc1	none
CN1CCN(C(=O)C[C@H]2C[C@@H]3c4cc(NC(=O)C5CCOCC5)ccc4O[C@@H]3[C@@H](CO)O2)CC1	none (no result: TROY NFkB inh, MITF act, TRPM1 prom inh, LMP1 NFkB inh, TWEAK-Fn14 inh)
CCNC(=O)[C@H]1[C@H](CO)[C@H]2Cn3c(ccc(-c4ccc(OC)cc4)c3=O)[C@@H]1N2CC	none (no result: TROY NFkB inh, MITF act, TRPM1 prom inh, LMP1 NFkB inh, TWEAK-Fn14 inh)
COc1ccc(NC(=O)Cn2nnc(-c3ccccc3NS(=O)(=O)c3ccccc3)n2)cc1	TWEAK-Fn14 inh 54.3 (no result: LGR2 inh)
Cc1ccc(S(=O)(=O)N2C[C@@H]3CCCC[C@@H]3[C@@H](C)[C@H]2c2cn(Cc3ccccc3)c3ncccc23)cc1	none
CCCN1CCC(=O)N([C@H](CSc2ccc(C)cc2)Cc2ccccc2)CC1	none
O=C1C=CC(=C(c2ccc(O)cc2)c2ccc(O)cc2)C=C1	LGR2 inh 58!, TRPM1 prom inh 83
N#C/C(=C\c1ccc([N+](=O)[O-])o1)c1nc2ccccc2[nH]1	none (no result: TROY NFkB inh, MITF act, TRPM1 prom inh, LMP1 NFkB inh, TWEAK-Fn14 inh)
O=C(Nc1nc2ccc(F)cc2s1)C1CC(=O)N(c2ccc3c(c2)OCCO3)C1 (centres undefined)	TWEAK-Fn14 inh 55
C=C1CC(Cn2cc(Br)c(=O)[nH]c2=O)(c2ccc(-c3ccccc3)cc2)OC1=O (centres undefined)	LGR2 inh 76.4, TRPM1 prom inh 108.6, TWEAK-Fn14 inh 82.9
O=C(NNc1nc2ccccc2s1)c1ccc(F)cc1	TROY NFkB inh 76
CCN(CC)CCCNc1nc2ccccc2c2[nH]c3ccc(OC)cc3c12	TROY NFkB inh 69, TRPM1 prom inh 102
CCN(CC)CCNc1ccc(C)c2sc3ccc(O)cc3c(=O)c12	TRPM1 prom inh 85 (no result: MITF act)
CC1CCCC=CC2CC(OC(=O)CN(C)C)CC2C(O)C=CC(=O)O1 (centres undefined)	TRPM1 prom inh 76 (no result: LGR2 inh, MITF act)
O=C(NC(=S)Nc1cc(-c2nc3ccccc3[nH]2)ccc1Cl)c1ccc2c(c1)OCO2	TROY NFkB inh 53.3, TWEAK-Fn14 inh 87.0
C[C@H](CO)N1C[C@H](C)[C@@H](CN(C)Cc2ccccn2)Oc2cc(C3=CCCC3)ccc2S1(=O)=O	none (no result: TROY NFkB inh, MITF act, TRPM1 prom inh, LMP1 NFkB inh, TWEAK-Fn14 inh)
Oc1c(C(c2ccccc2Cl)N2CCCC2)ccc2cccnc12 (centres undefined)	TRPM1 prom inh 75
CC(=O)c1ccc(NC(=O)CSc2nc(N3CCOCC3)nc(N3CCOCC3)n2)cc1	none
Cc1noc2ncnc(Sc3c(Cl)cccc3Cl)c12	TROY NFkB inh 57
Cc1c(/C=N/NC(=O)c2ccccc2O)c2ccccn2c1C(=O)c1ccc(F)cc1	TROY NFkB inh 51, LGR2 inh inconclusive, TWEAK-Fn14 inh 66
COCCCn1c(SCC(=O)Nc2ccc3c(c2)OCCO3)nnc1-c1ccoc1C	TWEAK-Fn14 inh 63.7 (no result: LGR2 inh)
COc1ccc(C(=O)CCN2CCCCCC2)cc1	none
CCCN1CCC(=O)N([C@H](CSc2ccccc2)CC(C)C)CC1	MITF act 93
C#CCOc1c(Cl)cc(/C=C2/C(=O)ON=C2C)cc1OC	TWEAK-Fn14 inh 63
CC(C)CCn1c(Sc2nc3ccccc3o2)nc2c1c(=O)[nH]c(=O)n2C	LMP1 NFkB inh 57, TWEAK-Fn14 inh 67
Nc1nc(N2CCN(C(=O)c3ccco3)CC2)nc2ccccc12	none (no result: LGR2 inh, MITF act)
COc1ccccc1-c1ccc2c(c1)[C@@H]1[C@@H](CCN1S(=O)(=O)c1ccccc1F)[C@H](CO)N2	none (no result: TROY NFkB inh, MITF act, TRPM1 prom inh, LMP1 NFkB inh, TWEAK-Fn14 inh)
CCC(=O)N1CCCCN2[C@H](CO)[C@H](c3ccc(C#Cc4ccccc4F)cc3)[C@@H]2C1	none (no result: TROY NFkB inh, MITF act, TRPM1 prom inh, LMP1 NFkB inh, TWEAK-Fn14 inh)
COc1cccc(NC(=O)C(=O)NCC2CCCN2S(=O)(=O)c2ccccc2)c1 (centres undefined)	MITF act 158
O=C(c1ccccc1)C(CCC(CN1CCOCC1)C(=O)c1ccccc1)CN1CCOCC1 (centres undefined)	TROY NFkB inh 51, TRPM1 prom inh 75, LMP1 NFkB inh 50, TWEAK-Fn14 inh 85 (no result: LGR2 inh, MITF act)
Cc1cc2c(cc1C)CN(c1ccccc1)C2	MITF act 96
O=C(Nc1cccc(O)c1)c1noc2c1CCCCC2	TROY NFkB inh 59, TWEAK-Fn14 inh 81
